Measured values published in PubChem BioAssay (NCATS).
Results filed as inconclusive are left out. Values without a mark were called inactive. The call rests on the fitted dose curve; in most records, active means well fitted cell-killing curve with a large enough effect; inconclusive means small, poorly fitted or top-dose-only effect, or effect the other way; inactive means flat fitted curve, though single readings scatter.

Test system: JEG-3
Experiment: Primary qHTS to identify gynecologic anti-cancer compounds using libraries of approved drugs and bioactive compounds (AID 1345084); further: nearly all actives have a fitted effect of over 55% in size
Conditions: Gynecologic cancer cell panel viability, ATPlite luminescence, 48 h; series mostly up to 57.5 µM; activity change, negative = cytotoxicity: at the top concentration
Summary of the method: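 Cells, 1,000 per well, plated 16 h, then exposed 48 h at 37 C to compounds. Viability by ATPlite luminescence after 15 min at room temperature.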
On the % scale 0 is the no-effect control and ±100 the full control effect.

SMILES | activity change, negative = cytotoxicity
CCCOc1ccc(S(=O)(=O)N2CCN(CCO)CC2)cc1-c1nc2c(CCC)cn(CC)c2c(=O)[nH]1 | 11.9%
COc1ccc(CCCN2CCC(COC(c3ccccc3)c3ccccc3)CC2)cc1 | 2.83%
CCNc1nc(Nc2cc(F)c(C(=O)N3CCOCC3)cc2OC)ncc1C(F)(F)F | 0.602%
CC(=O)O[C@@H]1[C@@H](OC(C)=O)[C@H](C)O[C@@H](O[C@H]2[C@@H]3C=CO[C@@H](O[C@@H]4O[C@H](CO)[C@@H](O)[C@H](O)[C@H]4O)[C@@H]3[C@@]3(CO)O[C@@H]23)[C@@H]1OC(=O)/C=C/c1ccccc1 | 10% [at 25.3 µM]
OC(c1ccc(-c2ccc(CN3CCN(Cc4ccncc4)CC3)cc2)c(F)c1)(C(F)(F)F)C(F)(F)F | 19.6%
O=C(Nc1ccccc1)N1CCN(c2nc(-c3ccccc3)ns2)CC1 | -12.1%
Cc1cc(N2CCOCC2)ccc1Nc1nc(NC2CCCCC2)c2[nH]cnc2n1 | -2.34%
O=C(O)CCc1nccc2c1[nH]c1ccccc12 | -0.23%
O=c1[nH]c2ccc(C#CCN3CCC(Cc4ccccc4)CC3)cc2[nH]1 | 24.4%
COC1=CC(=O)O/C1=C(/OC)[C@@H]1O[C@H]1c1ccccc1 | -11.5%
O=C(Nc1ccc(-c2ccnc(Nc3ccc(N4CCOCC4)cc3)n2)cc1)C1CCCN1 (stereo not drawn) | -6.49%
CCCCC1CCN(CCCN2C(=O)CCc3ccccc32)CC1 | 10.6%
O=C(NCc1cccs1)c1cc2nc(-c3ccco3)cc(C(F)(F)Cl)n2n1 | -3%
